Assay outcomes as filed in PubChem.
pPAFAH inh: pPAFAH (human) enzyme inhibition; recombinant pPAFAH, FP-rhodamine probe fluorescence polarization; inhibition, % at 3.39 µM; Q13093; 330,000 compounds, 1.5% hits; AID 463082;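 active means inhibition above the mean inhibition across the screen plus 3 SD, cut at about 25% in these data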;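 further: inhibitors block binding of the rhodamine activity-based probe so polarization drops; 0% = enzyme with DMSO and 100% = wells lacking pPAFAH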
Target sequence (Q13093 whole entry, looked up): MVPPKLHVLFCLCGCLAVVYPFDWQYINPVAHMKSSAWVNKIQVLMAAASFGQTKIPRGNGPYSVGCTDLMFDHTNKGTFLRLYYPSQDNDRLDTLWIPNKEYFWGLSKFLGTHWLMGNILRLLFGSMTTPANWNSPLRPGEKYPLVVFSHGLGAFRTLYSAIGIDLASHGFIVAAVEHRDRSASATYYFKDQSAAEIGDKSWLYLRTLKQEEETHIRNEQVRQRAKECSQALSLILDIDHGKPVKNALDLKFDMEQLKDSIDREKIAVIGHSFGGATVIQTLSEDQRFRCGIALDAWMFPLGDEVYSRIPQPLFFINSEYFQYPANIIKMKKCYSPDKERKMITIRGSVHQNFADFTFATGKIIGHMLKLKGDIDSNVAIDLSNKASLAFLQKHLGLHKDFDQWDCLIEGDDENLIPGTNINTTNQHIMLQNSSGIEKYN
PAFAH1B2 FP inh: inhibitors of human PAFAH1B2; recombinant PAFAH1B2, FP-rhodamine activity probe, fluorescence polarization; inhibition, % at 3.39 µM; 340,000 compounds, 1.2% hits; P68402;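 active means inhibition above the mean of all tested compounds plus 3 SD, cut at about 24% in these data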;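 further: 0% = enzyme with DMSO and 100% = wells lacking PAFAH1B2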
PAFAH1B3 FP inh: blocks human PAF acetylhydrolase 1B catalytic subunit 3; inhibition, % at 3.39 µM; recombinant PAFAH1B3, FP-rhodamine probe, fluorescence polarization; Q15102; 340,000 compounds, 0.28% hits;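 active means inhibition above the screen-wide average of all tested compounds plus 3 SD, cut at about 25% in these data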;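 further: 0% = enzyme with DMSO only and 100% = wells lacking PAFAH1B3 protein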
Target sequence (Q15102 whole entry, looked up): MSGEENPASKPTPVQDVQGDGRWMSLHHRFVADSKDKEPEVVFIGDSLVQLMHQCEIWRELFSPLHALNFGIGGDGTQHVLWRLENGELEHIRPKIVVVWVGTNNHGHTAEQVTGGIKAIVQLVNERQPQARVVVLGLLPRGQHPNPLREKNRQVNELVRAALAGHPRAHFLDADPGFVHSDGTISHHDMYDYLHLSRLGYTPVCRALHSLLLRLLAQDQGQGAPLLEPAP
Rin1 Abl inh: blocks binding of human Rin1 to Abl. P00519+Q13671. TR-FRET Rin1/Abl binding, biochemical. inhibition, % at 7.35 µM. 360,000 compounds, 0.4% hits; in the data active means inhibition above about 5%, passing the limit was not always enough
eLon inh: inhibitors of E. coli Lon protease. P0A9M0. purified E. coli Lon protease, fluorescence polarization. inhibition, % at 7.94 µM. 360,000 compounds, 0.42% hits. AID 602123; in the data active means inhibition above about 13%, passing the limit was not always enough;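 further: 0% = enzyme with probe and DMSO and 100% = no enzyme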
PAFAH2 FP inh: inhibitors of human PAFAH2; Q99487; recombinant PAFAH2, FP-rhodamine activity probe, fluorescence polarization; inhibition, % at 3.39 µM; 340,000 compounds, 0.99% hits; AID 492956;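 active means inhibition above the mean over all tested compounds plus 3 SD, cut at about 30% in these data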;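 further: inhibitors block probe labeling of enzyme so polarization drops; 0% = enzyme with DMSO and 100% = wells lacking PAFAH2 protein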
* marks the source's active call; other numbers are inactive results; . = no result shown; ! = repeats disagree. Only some compounds are listed: those with a hit (about 3.1% of all), similar ones and a draw of the others.

SMILES | pPAFAH inh | PAFAH1B2 FP inh | PAFAH1B3 FP inh | Rin1 Abl inh | eLon inh | PAFAH2 FP inh
O=C(CNS(=O)(=O)c1ccc2ccccc2c1)OCc1csc(-c2ccccc2)n1 | 16 | 28* | 1 | -2 | -7 | -11
CCOc1ccccc1OCC(=O)Nc1cc(C)on1 | 5 | 3 | 6 | 2 | 8 | 2
Cn1c(=O)c2cc(NC(=O)NCCc3cccs3)ccc2n1C/C=C/c1ccccc1 | . | . | . | -3 | 2 | .
O=C(Nc1ccccc1Br)C1CCN(S(=O)(=O)c2cccs2)CC1 | 2 | 7 | 10 | 2 | -6 | 13
Cc1ccc(CNC(=O)CCn2cc(-c3ccc(C)cc3)nc2-c2ccncc2)cc1 | 7 | 16 | 2 | 2 | 7 | -1
CCCCC1CCC(C(=O)NCC(c2ccco2)N2CCOCC2)CC1 (stereo unspecified) | 7 | 6 | 3 | -2 | -6 | 7
O=C(Nc1ccc(F)cc1)Nc1ccc(N2CCCC2)c(S(=O)(=O)Nc2ccccc2Cl)c1 | 25* | -6 | -7 | -2 | 0 | -24
Cc1cccc(NC(=O)C2CCN(S(=O)(=O)c3ccc4ccccc4c3)CC2)n1 | 1 | 2 | 2 | 4 | -10 | 3
O=C(Nc1ccc(-c2csc(Nc3cccc(C(F)(F)F)c3)n2)cc1)c1ccccc1 | 12 | -5 | 10 | -3 | 9 | 1
O=C(Nc1ncccc1Cl)c1cc2ccccc2o1 | -2 | 4 | 4 | 0 | -2 | -6
CC1C(=O)N(Cc2cn(CCC3OCCCO3)nn2)CCS(=O)(=O)N1Cc1ccc(-c2ccncc2)cc1 (stereo unspecified) | . | . | . | -2 | 6 | .
COCC(C)n1c(SCC(=O)Nc2ccc3c(c2)OCCO3)nc2ccccc2c1=O (stereo unspecified) | 2 | 1 | 8 | 2 | -4 | 0
COc1ccc(CNC(=S)NCc2ccc(Cl)cc2)cc1OC | -1 | 9 | 15 | -1 | -3 | 0
O=C(OCc1ccc(C(=O)c2ccccc2)cc1)c1cccc(-c2nnc(-c3ccccc3)o2)c1 | 3 | -3 | 2 | 1 | 16* | -6
CC1(OC(=O)C2CCCC2)C(=O)C=C2C=C(C3CC3)OC=C2C1=O (stereo unspecified) | 26* | . | . | . | . | .
Nc1ccn([C@@H]2O[C@H](CNCc3cc(Cl)ccc3OCc3ccc(Cl)cc3)[C@@H](O)[C@H]2O)c(=O)n1 | . | . | . | -4 | -11 | .
OCCCNc1ncnc2c1ncn2[C@H]1CN(Cc2cccs2)C[C@@H](CO)O1 | . | . | . | 2 | -13 | .
CC1CCN(S(=O)(=O)c2ccc(NC(=O)CSc3nnnn3C)cc2)CC1 | 2 | 42* | 0 | -2 | 5 | -4
CCC(CNc1cc(OC)cc2cccnc12)NC1CCCCC1 (stereo unspecified) | 25* | 5 | 13 | 2 | 71 | -1
CCC(C)c1ccc(OCCn2cc(/C=N/NC(=O)CSc3nnc(C)s3)c3ccccc32)cc1 (stereo unspecified) | 26* | 4 | 14 | -2 | 0 | -12
COc1cc(F)ccc1-c1csc(C(NC(C)=O)c2ccc(F)c(F)c2)n1 (stereo unspecified) | . | . | . | -1 | -5 | .
COC(=O)c1cccc(N/C=C(\[N+](=O)[O-])S(=O)(=O)c2ccccc2)c1 | 4 | 9 | 9 | 1 | 15 | -7
Nc1c(C(=O)OCC(=O)Nc2ccc(Cl)cc2[N+](=O)[O-])[nH]c(=O)[nH]c1=O | 33* | 1 | 2 | -6 | 6 | -4
COc1ccc(C(=O)c2coc3c2C(=O)C(=O)c2ccccc2-3)cc1 | 19 | 5 | 11 | 0 | 3 | 15
Cc1cccc(Nc2nnc(SCC(O)=C(C#N)c3nc4ccccc4[nH]3)s2)c1 | . | 26* | 10 | 2 | -34 | 4
SMILES | pPAFAH inh | PAFAH1B2 FP inh | PAFAH1B3 FP inh | Rin1 Abl inh | eLon inh | PAFAH2 FP inh
Cc1nc2c(C(=O)NCc3ccccc3Cl)c[nH]n2c(=O)c1Cl | 32* | -3 | 1 | 0 | -10 | 29
O=[N+]([O-])c1ccc(Cl)c(NC2=NCCCCC2)c1 | 1 | 2 | -1 | 3 | -6 | 6
COC(=O)c1cc(NS(=O)(=O)c2ccc(N3CCCCCC3)c([N+](=O)[O-])c2)cc(C(=O)OC)c1 | 9 | 33* | 4 | -2 | 2 | 6
CC1(C(=O)NS(=O)(=O)C2CC2)CCCN(C(=O)c2cc3ccccc3s2)C1 (stereo unspecified) | . | . | . | -1 | -6 | .
CN(C)S(=O)(=O)c1ccc(Cl)c(NC(=O)COC(=O)CCSc2ccccc2)c1 | 15 | 10 | 9 | 1 | -2 | 1
Cc1cc(NC(=O)COC(=O)c2cccc(O)c2)no1 | 1 | 0 | 0 | 0 | -6 | 11
COc1cc(/C=C2/C(=N)N3N=C(CC(=O)N4CCOCC4)SC3=NC2=O)ccc1OC(C)c1ccccc1 (stereo unspecified) | 9 | 28* | -5 | 5 | -24 | 0
CCc1ccc(C(=O)NNC(=O)c2cccc(S(=O)(=O)N3CCN(C)CC3)c2)cc1 | . | 2 | 2 | -4 | -2 | 2
Nc1nc(-c2ccccc2)c(N=Nc2cccc3ccccc23)s1 | 31* | 3 | 6 | 1 | -3 | -2
CC1CCN(C(=O)c2cc(Cl)ccc2NC(=O)c2ccco2)CC1 | 9 | 1 | -5 | 3 | 2 | 6
N#Cc1c(Nc2ccccc2)c(C=NCCN2CCOCC2)c[nH]c1=O | 29* | 3 | 3 | -20 | -17 | 0
Cc1cccc(NC(=S)NCCSc2ccc(Cl)cc2)c1 | 4 | 28* | -4 | -4 | -8 | 3
Cc1ccc(C)c(NC(=O)COC(=O)c2ccc(S(=O)(=O)N3CCCC3)cc2)c1 | . | . | . | 4 | 5 | .
COCCNC(=O)C1(C)CCCN(Cc2ccc(OC)cc2)C1 (stereo unspecified) | . | . | . | -1 | 0 | .
CCCCC1=CC2=CC(=O)C(C)(OC(=O)CCC(=O)OC)C(=O)C2=CO1 (stereo unspecified) | 39* | . | . | . | . | .
COC(=O)CCCCC1SCC2NC(=O)NC21O (stereo unspecified) | -2 | 3 | 15 | 87* | -48 | -5
CCCCNC(=O)Oc1ccc(C(=O)N2c3ccccc3NC(=O)C2C)cc1 (stereo unspecified) | -2 | 34* | 4 | 2 | -9 | -11
COc1ccc(CNC(=O)CCSCc2cccc(F)c2)cc1 | 27* | 8 | 7 | 3 | -4 | 5
CC(CC(=O)NCCc1ccc(Cl)cc1)S(=O)(=O)c1ccc2c(c1)NC(=O)CO2 (stereo unspecified) | 4 | 30* | 3 | 2 | -8 | 4
COc1ccccc1N1C(=O)N(CC(=O)C(C)(C)C)c2ccccc2S1(=O)=O | 1 | 6 | 2 | 5 | 1 | 5
CC1(C(=O)NS(=O)(=O)c2cccc(Cl)c2)CCN1C(=O)C/C=C/c1ccccc1 (stereo unspecified) | . | . | . | 4 | 1 | .
CCOc1ccccc1C(=O)OCC(=O)Nc1ncc(C(F)(F)F)cc1Cl | 27* | 4 | 11 | -2 | 2 | 4
CCN(CCO)c1nc(SC)nc2c1sc1nc(-c3ccco3)c3c(c12)CCC3 | 32* | -1 | -3 | 4 | -3 | 0
Fc1ccc(-[n+]2nc(Nc3ccccc3)sc2-c2c3ccccc3cc3ccccc23)cc1 | 26* | -4 | 12 | -6 | 2 | 5
